Our source for the composite z-score values is PubChem BioAssay.

Focal adhesion kinase 1 (Homo sapiens), sequence (Q05397 whole entry, looked up): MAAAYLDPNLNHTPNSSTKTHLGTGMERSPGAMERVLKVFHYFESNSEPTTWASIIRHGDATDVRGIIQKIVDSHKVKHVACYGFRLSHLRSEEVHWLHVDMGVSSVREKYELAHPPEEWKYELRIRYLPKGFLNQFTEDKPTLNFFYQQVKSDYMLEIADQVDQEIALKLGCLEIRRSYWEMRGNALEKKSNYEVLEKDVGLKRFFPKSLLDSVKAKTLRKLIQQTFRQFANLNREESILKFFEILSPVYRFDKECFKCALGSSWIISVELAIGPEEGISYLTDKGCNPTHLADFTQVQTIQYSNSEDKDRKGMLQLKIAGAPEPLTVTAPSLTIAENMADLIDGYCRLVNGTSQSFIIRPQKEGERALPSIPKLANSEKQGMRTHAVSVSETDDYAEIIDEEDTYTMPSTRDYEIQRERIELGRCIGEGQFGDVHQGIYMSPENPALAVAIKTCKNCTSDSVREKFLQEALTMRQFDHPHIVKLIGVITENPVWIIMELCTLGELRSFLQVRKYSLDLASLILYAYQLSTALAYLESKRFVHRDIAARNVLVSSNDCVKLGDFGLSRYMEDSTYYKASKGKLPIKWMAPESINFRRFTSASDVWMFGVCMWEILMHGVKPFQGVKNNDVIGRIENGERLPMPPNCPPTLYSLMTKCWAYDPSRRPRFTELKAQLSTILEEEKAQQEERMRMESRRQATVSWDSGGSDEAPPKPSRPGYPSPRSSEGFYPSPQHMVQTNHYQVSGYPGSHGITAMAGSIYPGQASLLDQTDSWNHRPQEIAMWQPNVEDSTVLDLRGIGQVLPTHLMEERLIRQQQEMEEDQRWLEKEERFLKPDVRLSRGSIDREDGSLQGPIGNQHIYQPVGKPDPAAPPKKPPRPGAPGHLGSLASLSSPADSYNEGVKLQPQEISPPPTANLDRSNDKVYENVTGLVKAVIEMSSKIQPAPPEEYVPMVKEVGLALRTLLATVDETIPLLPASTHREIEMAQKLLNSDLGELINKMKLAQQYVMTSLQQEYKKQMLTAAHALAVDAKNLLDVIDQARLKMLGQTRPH

The assay has as its target Focal adhesion kinase 1 (Homo sapiens) (UniProt Q05397). Description: PTK2 protein binding on printed compound slides – biochemical, small-molecule microarray, 635/667 nm fluorescence, BSA, DTT, primary screen (AID 1130).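 Also: composite of spot emission at 667 nm and signal to noise over triplicate slides.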 The note with it: 635 nm fluorescence, higher = more signal.
`C=CCC(OC(C)=O)[C@@H]1[C@@H](N(Cc2cccc3ccccc23)C(=O)c2cccc3ccccc23)c2cc(OCCCO)ccc2N1C(=O)c1ccc2ccccc2n1` (stereo not given in full) came in with a composite z-score of 0.791.

As to `COc1ccc(C(O)C2C=CC3C(=O)NC(=O)C3N2Nc2ccccn2)cc1OCc1ccccc1` (stereo not given), the composite z-score is -0.0511.

In turn, `CCCN1C(=O)[C@@]2(CCC(=O)OC(C)(C)C)N=C(c3ccc(OCCCO)cc3)O[C@H]2c2ccccc21` registered a composite z-score of 0.677.

As for `COc1cccc(C(=O)O[C@H]2CC[C@]3(C)C4=C(CCC3C2(C)C)[C@]2(C)CC[C@H]([C@H](C)CCCC(C)C)[C@@]2(C)CC4)c1` (stereo not given in full), the composite z-score was -0.404.

With `COc1cc2c(cc1OC)CN(C(=O)[C@@H]1[C@H]3C(=O)O[C@H](c4ccccc4)[C@H](c4ccccc4)N3[C@H](c3ccccc3OCCO)[C@@]13C(=O)Nc1ccc(C#CCNC(N)=O)cc13)CC2`, the composite z-score amounted to 1.33.

As for `CN(C)CCCCNC(=O)[C@H]1C[C@H]2C(=O)N[C@@H](Cc3ccccc3)C(=O)N2[C@H]1c1ccc(O)cc1`, the composite z-score is -0.366.

On to `COc1ccc(CCN2C(=O)[C@@]3(Cc4ccccc42)c2ccccc2C(=O)N(Cc2ccccc2Cl)[C@H]3c2ccc(CO)cc2)cc1`, for which the composite z-score was -0.657.

`CCCCCCCCCCC(O)C1C=CC2C(=O)N(Cc3ccccc3)C(=O)C2N1n1cnnc1` (stereo not given) yielded a composite z-score of 0.656.

On to `COCCOC(=O)N1C(=O)[C@@]2(c3cc(C#CCC(C(=O)OC)C(=O)OC)ccc31)[C@H](C(=O)N1CCN(c3ncccn3)CC1)[C@H]1C(=O)O[C@H](c3ccccc3)[C@H](c3ccccc3)N1[C@@H]2c1ccc(OCCO)cc1`, for which the composite z-score was 0.21.

Turning to `C=C(COC)C(=O)CC[C@@H](OC(=O)c1cccnc1)c1ccc(CO)o1`, the composite z-score is -0.111.
